The values below come from the supplement of paper PMC10105736.

Holding throughout (assay): MAPPIT interaction score (arbitrary units); higher = stronger binary interaction signal, active = hit call of the paper
One test concerns the target CG14464. The note with it: MAPPIT configuration: N-N; pair source set: RRS.
For a further test, the target named is CG14190. The note with it: pair source set: RRS.
The target in the next test is CG42512. The note with it: pair source set: RRS.
Another test deals with CG13560. As to conditions: MAPPIT configuration: N-N; pair source set: Finley_Y2H.
Another test has as its target CG13510. As to conditions: MAPPIT configuration: N-N; pair source set: Lit-BS-16.
The next test concerns the target CG1416. As to conditions: MAPPIT configuration: N-N; pair source set: DPIM.
For another test, the target named is CG14282. The note with it: MAPPIT configuration: N-C; pair source set: RRS.
A further test concerns the target CG14074. The note with it: MAPPIT configuration: N-N; pair source set: screen_1.
The target in the next test is GstO3. As to conditions: MAPPIT configuration: N-N; pair source set: DPIM.
The next test concerns the target CG13965. As to conditions: MAPPIT configuration: N-C; pair source set: screen_4.

Values without a mark were called inactive.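 How the source made its calls: active = MAPPIT score above the 99th percentile of random reference set scores in the same batch; inactive = at or below it.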
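Further: HEK293T cells with Epo stimulation, STAT-responsive firefly luciferase reporter, fold induction versus unstimulated cells divided by the larger fold induction of two negative controls lacking either bait or prey.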

B1: Cdk12 (protein)
chain: MHASSAAATALVEYSDVSSEDFSDQEAGDLDADAGKGAGNIKKPKPAPDNQFSKGRLDAKPDKEGYDNYRSRRAEDSSDPVAAGSRQTSSSEATNPREEPSQASNTSKDELWGREIYMSSDSIDTDELEAEMKRQKRKKQKKEKHKHKSKKKSKKRKKKRAKSYSSIDSMSDNDINALLDRRYTPPTAPSKSNERTVSAAPSSFTPHNLKESSSPATPPPVRRPNTNSNYYGESSLETANSALGSNLQVTVTNKQSISNRLRSPPPSSRSSGNGPRFGNSPRTPPPSHYSSSGGGGVGSGSVVRDSRSSRYVNSPHKEDVSAHHRSSHDHGYQGRYSGAGSSSHDTRKVKRLSPELDRYNHQPSTPPHKRRKFSDGREVGLGNFEHSRHHSGKYERYSRDRYSRRSSRSPSVQHSRSRQSPSGGLSSGSNAFRHGGSHKHKYGTTVSSTPSHTTRTSKRASGTGTSGDRYSRSPRTSSRYMESSPPSPVGASGSHHYHHRRSPRMRQRTRGDSRRRSPSSASSESSASRSRSPTSRDLKHKREEYIKKISETSLFAELVKDRHKRQKALKEIIERQEENSNSNSNGALTINDNSSSVDGNTPNAADGRSAPGSGTPAAASTTSNGLQALGSKPDLDLNNIPMPNKQNDSVVSNPASNADVPDSVAQLKQPLLVPPFSASKNNIKPKSLTSLPLPPGMNVLDLAGARSPSPGQKKESDEKNVTSSGSANKSVLNLPMPPVIPGSEELSGDDDVIDSPEDFDAPAVGTVHGHGGGPGTTRQRPVILNRRDSRNNVRDWGERCVDVFEMIAQIGEGTYGQVYKARDHHTNDMVALKKVRLEHEKEGFPITAVREIKILRQLNHRNIVNLHEIVTDKQDAVEFRKDKGSFYLVFEYMDHDLMGLLESGMVDFNEENNASIMKQLLDGLNYCHKKNFLHRDIKCSNILMNNRGKVKLADFGLARLYNADDRERPYTNKVITLWYRPPELLLGEERYGPSIDVWSCGCILGELFVKRPLFQANAEMAQLETISKICGSPVPAVWPNVIKLPLFHTLKQKKTHRRRLREDFEFMPAPALDLLDKMLDLDPDKRITAEDALRSPWLRKINPDEMPTPQLPTWQDCHELWSKKRRRQMREQQESLPPTVIASTKYQQHGATMVGDA
As for B1, the MAPPIT interaction score in the test with CG14464 was 0.381.

B2: tut (protein)
chain: MDFESKYCTSQVNGTITITTRKVLDENLKSLLDEGKGELFLSCIPRNHSCSPRWIVEVASELGEVYIMRYKIDFSGNSRGYAYLQYINVDLKESAMQYLPMRFRQLCMCLRVEPSTNNRELVLKNVESSLRPWQVYQEMLKIHPFTIVRVYEYQLDQFFYIFEYRNNDSAASAHQRVRNSIRKFGEHAHISWLTAENILSRASGSFCFQREVSQNRTRRVPPRQKGCFKF
Take B2: the MAPPIT interaction score is 0.351 with CG14190 (MAPPIT configuration: N-C), -0.511 with CG14190 (MAPPIT configuration: N-N), -0.391 with CG42512 (MAPPIT configuration: N-C) and 0.0427 in the test with CG42512 (MAPPIT configuration: N-N).

B3: Treh (protein)
chain: MFKLPTISLLLVSWSCLVALSQAKTYSLPDLTTDYNNAIPVDEEEAQDPFASCKIYCEGNLLHTIQTAVPKLFADSKTFVDMKLNNSPDKTLEDFNAMMEAKNQTPSSEDLKQFVDKYFSAPGTELEKWTPTDWKENPSFLDLISDPDLKQWGVELNSIWKDLGRKMKDEVSKNPEYYSIIPVPNPVIVPGGRFIEFYYWDSYWIIRGLLYSQMFDTARGMIENFFSIVNRFGFIPNGGRVYYHGRSQPPLLTGMVKSYVDFTNDDKFAIDALDTLEHEFEFFVNNHNVTVKNHSLCVYRDSSSGPRPESYREDVETGEEFPTDEAKELHYSELKAGAESGMDFSSRWFISPTGTNDGNRSALSTTSIVPVDLNAYLYWNAKLIAEFHSKAGNTKKVTEYETKAEKLLLGIQEVLWNEEAGVWLDYDMINQKPRDYYTPTNLSPLWVKAFNISESEKISASVMAYIERNKLDSFPGGVPNTLSYTGEQWDAPNVWAPMQYILVEGLNNLNTPEAKNMSLKWATRWVKTNFAAFSKDRHMYEKYNADEFGVGGGGGEYEVQTGFGWSNGVIIEWLSKHGRDISIGSGCGCLAGEKRQ
With B3, the MAPPIT interaction score with CG13560 is -0.19.

B4: Grip75 (protein)
chain: MIHDLLLACRSHNPEQLGIKAFNETTVIDQFIHPCEREIFMDIIKIIKVYQEVEQFTHSSGRKSDTHGELPDSLHGYYLLNLAKGIEMALEEYYAEIGRLEKYCLGNERNSLSYVYNALYAKFPLLVFMRNLITEIHVLNLRGCVLLHNLHQQCEHGDIQLEKAIKIIMKPVKNAFFSSLAHWLLFGVIDDVHSEFFIKFTPTDAVDGSSFSKSATCSLLSAEKNPEDYIWQYEVNMSQLPGFFSIVLAEKVLFVGQTVLVFKMGRNVKVKNKTDPLAAKLAELDSDDIYQLWSGRESEFFKMVVDLSNEDTINVFRLEKVIIDIKNYVSARLSEIAVNEVDLERQMGLIKDFFLLGRGEFYLEFCSQMVGTMETYREERFKNVTRSFELAATVTGITDDLDKFSLICQRSTSEPDDTSDFNFLQGLSLKYEYEWPLNLLFSPTTIERYNNIFRFLLIIRTYQYEIQRVWAKQTWRAKSAKDVPPNNKIITLRNYLMFFLNNMQYYIQVDVLESQFGILMNVIKSRSDFEVIQRAHTVFLANVLSHCFLLNESETQLNVTGSQNRNPIYGTLLKLFGICEKFAHMTQTKDPSDDLEDEVDQLNESFGVQIASLIQLLVDVKSASCLGPLSQLLLRLDFNCWFSASHNTSA
B4: the MAPPIT interaction score in the test with CG13510 is 0.427.

B5: M6 (protein)
chain: MSKVKNLLAKMLQRFGKNSSQADSQRYDSLEEIAQNQANERMLRATQVGLEEHLVICLETEAGSFYWHSQ
In the case of B5, the MAPPIT interaction score with CG1416 is -0.155.

B6: Fkbp12 (protein)
chain: MGVQVVPIAPGDGSTYPKNGQKVTVHYTGTLDDGTKFDSSRDRNKPFKFTIGKGEVIRGWDEGVAQLSVGQRAKLICSPDYAYGSRGHPGVIPPNSTLTFDVELLKVE
With B6, in the test with CG14282, the MAPPIT interaction score is -0.281.

B7: PI31 (protein)
chain: MESGSTAKTGDFFYGWDLLYKTVKADVSKKSDLLIALVHFLLTKHYNFRCVGVGDDKTLPEEEGSELLPDSWNDDDTKYSLRYVHDKMLYLLLGHITEGSLLINLLDINTKKVSNICVEPETLVPEVKGGITTIMPSASEIVERYRRELLDPVFTGNSREVTTQTTNSPRPIGSDPDPLRIGEPRRGGSFIPSAFEPRPFGFPDVGRGDLDPLGRGGHGNLFSFPSRPNMGPGPVPRFDPFNPLNPNRPGQGGINPDHMRPPDWNPDYYM
B7: the MAPPIT interaction score is -0.274 with CG14074 and 0.447 with GstO3.

B8: RpLP2 (protein)
chain: MRYVAAYLLAVLGGKDSPANSDLEKILSSVGVEVDAERLTKVIKELAGKSIDDLIKEGREKLSSMPVGGGGAVAAADAAPAAAAGGDKKEAKKEEKKEESESEDDDMGFALFE
In the case of B8, the MAPPIT interaction score in the test with CG13965 was 2.1.
